The values below come from PubChem BioAssay (NCATS).

Values joined by “and” are separate entries in the source; they are usually repeats but may differ in a detail not shown here. Equal values may be shown once. Records with an inconclusive call do not appear. Where a structure was tested more than once in an assay, its records may differ in their call. A number with no mark means an inactive call. Active and inactive are the calls of the source. Calls follow the shape of the dose curve; as a rule, active = well fitted inhibition curve with a large enough effect; inconclusive = small, poorly fitted or top-dose-only effect; inactive = flat fitted curve, though single readings scatter.

Experiment [1] deals with CRL-7250. In words: Cytotoxic Profiling of Annotated Libraries Using Quantitative High-Throughput Screening (AID 1296008). Also: potency is read from the fitted curve at half-maximal effect. As to max response: % is scaled to controls: 0 for no effect and ±100 for the full control effect. As to conditions: Five cell lines viability, CellTiter-Glo ATP luminescence, 48-72 h; max response: hits give low values. The essentials:
(§1)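 Cytotoxicity was measured as CellTiter-Glo ATP luminescence, read after 10 min at room temperature. Compound treatment of the cells lasted 48 or 72 hr at 37 degrees Celsius in a qHTS format.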
A general note: Cellular ATP, detected with luciferase, serves as a proxy for viable cell number.

The test system of experiment [2] is HaCat. The description is as above. As to conditions: Five cell lines viability, CellTiter-Glo ATP luminescence, 48-72 h; max response: hits give low values. The essentials: as §1
The test system of experiment [3] is KB-3-1. The experiment is described as above. As to conditions: Five cell lines viability, CellTiter-Glo ATP luminescence, 48-72 h; max response: hits give low values. The essentials: as §1
In experiment [4] the test system is NIH3T3. The experiment is described as above. As to conditions: Five cell lines viability, CellTiter-Glo ATP luminescence, 48-72 h; max response: hits give low values. The essentials: as §1
In experiment [5] the test system is HACAT. The experiment can be described thus: qHTS assay to identify novel small-molecules to repurpose for Merkel cell carcinoma treatment (AID 1296009). As to conditions: MCC and control cell lines, CellTiter-Glo viability, 72 h; at 44.8 µM (top of the series) unless noted. The essentials: (§2)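 Cell viability, measured as CellTiter-Glo luminescence, was normalized between DMSO and no-cell wells. The cells had been exposed to 8- or 11-point compound dilutions for 72 hr at 37 degree celsius.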
For orientation: Quantitative high-throughput screening tests each substance at several concentrations.

Experiment [6] has as its system MCC-13. The description is as above. As to conditions: MCC and control cell lines, CellTiter-Glo viability, 72 h; series mostly up to 46 µM. The essentials:
as §2

In experiment [7] the test system is HEK293. In words: Cytotoxic Profiling of Annotated Libraries Using Quantitative High-Throughput Screening (AID 1296008). Also: potency is read from the fitted curve at half-maximal effect. As to max response: % is scaled to controls: 0 for no effect and ±100 for the full control effect. Conditions: Five cell lines viability, CellTiter-Glo ATP luminescence, 48-72 h; max response: hits give low values. The essentials:
as §1

Experiment [8] concerns HEK293T. In words: qHTS assay to identify novel small-molecules to repurpose for Merkel cell carcinoma treatment (AID 1296009). Conditions: MCC and control cell lines, CellTiter-Glo viability, 72 h; at 44.8 µM (top of the series) unless noted. The essentials: as §2
For experiment [9], the system named is TAB165. In words: qHTS profiling for inhibitors of Plasmodium falciparum proliferation (AID 504749). Also: potency is read from the fitted curve at half-maximal effect. Conditions: P. falciparum in erythrocytes, SYBR Green DNA, 72 h; series mostly up to 28.7 µM. The essentials: (§3)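 SYBR Green fluorescence of parasite DNA, read after lysis and overnight dark incubation, measured growth over 72 h in erythrocyte culture at 0.3% parasitemia and 2.5% hematocrit. Data normalised to DMSO and 0.29 uM artemisinin, with plate-drift correction.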

For experiment [10], the system named is W2. The experiment is described as above. Conditions: P. falciparum in erythrocytes, SYBR Green DNA, 72 h; series mostly up to 28.7 µM. Put shortly: as §3
Also: nearly all actives have a fitted effect of over 60% in size.

As for `CN(C)CCc1c[nH]c2ccc(C[C@H]3COC(=O)N3)cc12`, the max response is -10.2% in experiment [1]; 4.23% in experiment [2]; 7.3% and 1.82% in [3]; -0.145% in [4]. Moreover, the compound was classed as inactive in [1], in [2], in experiment [4] and in experiment [5]. Moreover, the Potency was 14.8 µM (active) in experiment [2] and 10.5 µM (active) in experiment [4]. Also, in [6], the Potency result is “inactive”.

For `CO[C@@H]1[C@@H](OC(N)=O)[C@@H](O)[C@H](Oc2ccc3c(O)c(NC(=O)c4ccc(O)c(CC=C(C)C)c4)c(=O)oc3c2C)OC1(C)C`, the max response in [1] was 0.852% and -24.9%; in experiment [2] it was 0.197%; in experiment [3], -7.22% and 9.2%; in [4], -2.07% and -24%. For the same compound, the compound was called inactive in [7], in experiment [2], in experiment [5] and in experiment [8]. For the same compound, the Potency result in experiment [6] was “inactive”.

As to `OC(Cn1cncn1)(Cn1cncn1)c1ccc(F)cc1F`, the Potency result in experiment [9], in experiment [10] and in experiment [6] was “inactive” in each case. Also, the max response is 2.49% and -1.86% in experiment [1]; -0.0788% and -5.53% in [7]; -29.4% in experiment [2]; -2.5% and 5.59% in experiment [3]; -0.561% and -16.4% in experiment [4]. Moreover, the outcome in experiment [2] and in [5] was inactive.

Take `CCC(=O)O[C@]1(C(=O)CCl)[C@@H](C)C[C@H]2[C@@H]3CCC4=CC(=O)C=C[C@]4(C)[C@@]3(F)[C@@H](O)C[C@@]21C`: the max response in experiment [1] was -12.4%; in experiment [2], -4.36% and -8.18%; in experiment [3], -5.78% and 1.04%; in [4] it was -2.25%. Further, the call in experiment [1] and in experiment [4] was inactive. Besides, the Potency result in [6] is “inactive”.

As to `COc1ccc(-c2ccc3cc(C(=O)O)ccc3c2)cc1C12CC3CC(CC(C3)C1)C2`, the Potency result in [9] and in [6] was “inactive” each time. In addition, the max response in experiment [1] was 1.82% and 2%; in [7], 3.2%; in experiment [2], -4.15%; in [3], -1.55%; in experiment [4] it was 4.1%. Also, the result in experiment [2], in experiment [3], in experiment [4] and in experiment [5] was inactive.

As to `CCOCC(O)COc1ccc(NC(=O)CC[S+](C)C)cc1` (stereo not drawn), the Potency entry in [9], in experiment [10] and in experiment [6] was “inactive” throughout. Moreover, the max response was -11.9% and -0.62% in [1]; -1.76% and 3.69% in experiment [7]; 4.61% in experiment [2]; -5.04% in experiment [3]; 4.96% and 4.72% in experiment [4]. Besides, the outcome in experiment [2], in [3] and in experiment [5] was inactive.

`CC(C)(Sc1cc(C(C)(C)C)c(O)c(C(C)(C)C)c1)Sc1cc(C(C)(C)C)c(O)c(C(C)(C)C)c1`: the Potency entry in experiment [9] and in [6] was “inactive” in each case. For the same compound, the Potency in [10] was 4.05 µM (active). The max response was -4.36% in experiment [1]; 0.994% in [2]; -10.8% and 4.75% in experiment [3]; 1.18% in [4]. Moreover, the outcome in experiment [1], in [2], in experiment [4], in experiment [5] and in [8] was inactive.

Turning to `COC(=O)Nc1nc2ccc(S(=O)c3ccccc3)cc2[nH]1` (stereo not drawn), the Potency in [1] is 7.5 µM (active); in experiment [7] it was 841 nM (active) and 16.6 µM (active); in [4], 1.06 µM (active). For the same compound, the max response in experiment [1] is -3.6%. Also, the call in experiment [2] and in [5] was inactive.

Take `C#CCN[C@@H]1CCc2ccccc21`: the Potency entry in experiment [9], in [10] and in [6] was “inactive” in each case. Also, the max response in [1] is -10.3% and 4.11%; in experiment [7], -23.7%; in [2] it was 0.653%; in experiment [3] it was -4.71%; in [4], 1.77%. For the same compound, the compound was called inactive in [7], in experiment [4] and in [8].

For `Cn1nnc2c(C(N)=O)ncn2c1=O`, the Potency entry in experiment [9], in experiment [10] and in [6] was “inactive” in each case. Also, the max response in experiment [1] is 3.05%; in [2], 0.848%; in [3] it was 3.98% and 7.43%; in [4] it was -16.1%. In addition, the compound was classed as inactive in experiment [1], in experiment [2], in experiment [4] and in experiment [5].

For the compound `COCCCOc1cc(C[C@@H](C[C@H](N)[C@@H](O)C[C@H](C(=O)NCC(C)(C)C(N)=O)C(C)C)C(C)C)ccc1OC`, the max response in [1] is -2.04%; in experiment [2], 0.78%; in experiment [3], -10.1% and 2.39%; in experiment [4] it was -0.804%. For the same compound, the compound was classed as inactive in experiment [7], in [2], in experiment [4], in [5] and in experiment [8]. The Potency result in experiment [6] is “inactive”.

As to `CCn1cc(C(=O)O)c(=O)c2cc(F)c(N3CCN(C)CC3)cc21`, the max response in experiment [1] is -3.59%; in experiment [2], -4.37%; in [3], 2.67% and -1.65%; in experiment [4], -2.14%. The compound was classed as inactive in [1], in experiment [2] and in experiment [4]. For the same compound, the outcome in experiment [5] and in [8] was “inactive [at 17.4 µM]” in each case. The Potency entry in [6] is “inactive”.

Regarding `CNNCc1ccc(C(=O)NC(C)C)cc1`, the Potency entry in experiment [9] and in experiment [6] was “inactive” in each case. The outcome in experiment [1], in experiment [7], in experiment [2], in experiment [3], in experiment [4] and in experiment [5] was inactive. Further, the call in [8] was inactive. Also, the max response in [7] was 2.6%; in experiment [2], -9.48%; in experiment [3], -11.6%; in [4] it was -4.42%.

For `Cc1noc(NS(=O)(=O)c2ccc(N)cc2)c1C`, the Potency result in [9] and in experiment [6] was “inactive” in each case. Further, the max response is 4.08% and -1.95% in experiment [1]; 1.98% in [2]; -4.11% and 1.03% in [3]; -2.78% and -1.88% in experiment [4]. Moreover, the call in [7], in [2], in [3], in experiment [5] and in [8] was inactive.
